# Data: article PMC9574860, “Chemical Toolkit for PARK7: Potent, Selective, and High-Throughput” (Journal of Medicinal Chemistry, 2022)
# In all, about 7,900 compounds went through this assay and about 400 (5.1%) showed an effect of 50% or more. Many of the other results were omitted from the sample, so strong results are more common in it than they were.
# Molecular target: Parkinson's disease protein 7 (PARK7/DJ1) (human, UniProt Q99497)
# Assay: primary screen, percent inhibition; read as competition with a fluorescent probe by fluorescence polarization; higher = more effect of the substance
# Settings: 100 µM
# Method: The screen was conducted using the conditions as described above in 1536-well plates (Corning 3724) with a reaction volume of 8 μL per well. The compound library containing 7887 covalent fragments was purchased at Enamine Ltd. and received as 100 mM DMSO stocks in 384 well LDV Echo plates (Labcyte LP-0200). Stock solutions of 0.26 μM PARK7 and 80 nM JYQ-107 were prepared. Using a Labcyte Echo550 acoustic dispenser, 8 nL of the DMSO stock solution of the library compounds was transferred from the source plates into the empty 1536-well screening plates to obtain a 100 μM final compound concentration. Next, PARK7 (6 μL, final concentration 0.2 μM) was dispensed using a Biotek MultiflowFX liquid dispenser and incubated for 2 h, followed by dispensing the probe JYQ-107 (2 μL, final concentration 20 nM). After 2 h incubation, the FP signal was recorded on a BMG Labtech PHERAstar plate reader (λex/em 480/520 nm). The relative loss of FP signal compared with reference controls was used to calculate the remaining enzyme activity.
# Parkinson's disease protein 7 (PARK7/DJ1), sequence (Q99497 whole entry, looked up): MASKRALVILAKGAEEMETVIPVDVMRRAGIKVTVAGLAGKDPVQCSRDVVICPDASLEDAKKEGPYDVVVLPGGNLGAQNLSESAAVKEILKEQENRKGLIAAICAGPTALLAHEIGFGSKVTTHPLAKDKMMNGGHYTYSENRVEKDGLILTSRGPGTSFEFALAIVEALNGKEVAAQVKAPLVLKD
row,SMILES,Inhibition %
1,Cl.O=S(=O)(F)CC1CNCCO1 (centres unmarked),11%
2,CN(C(=O)C(C#N)=Cc1ccco1)c1ccc(F)cc1,8.11%
3,Cc1nc(C#N)c(NC(=O)CSCC2CCCCO2)o1 (centres unmarked),12.5%
4,C=CC(=O)N1CC2(CCOCC2)C1C(C)C (centres unmarked),7.75%
5,N#CC1(NC(=O)CCl)CCC1,20.1%
6,CC(C)(C)C(=O)NNS(=O)(=O)c1ccc(S(=O)(=O)F)cc1,6.55%
7,O=C1CC2(CCNCC2)N1,3.72%
8,COCc1ccc(SC(=O)N(C)C)cc1,7.64%
9,O=C(CCCl)N1CCc2ccccc21,3.9%
10,O=C1CCN1c1ccccc1,5.28%
11,COC(C)c1cccc(NC(=O)c2cccnc2S)c1 (centres unmarked),4.97%
12,CS(=O)(=O)c1ccc(OCCCl)cc1,4.09%
13,C=CC(=O)N1CCC(CCF)CC1,5.32%
14,N#Cc1ccc(C(=O)O)c(=O)[nH]1,83.7%
15,Cn1ncc(C(=O)CCl)n1,95.3%
16,Cc1nc2c(C(=O)Nc3cccc(S(=O)(=O)F)c3)cccc2o1,43.6%
17,C=CC(=O)N1CCC12CCOC2 (centres unmarked),7.06%
18,N#Cc1cc(N2CC(O)CC2c2cccc(F)c2)ccn1 (centres unmarked),12.9%
19,Cc1nnc(CN(C#N)c2ccc(F)c(Cl)c2)o1,5.26%
20,O=C(CCl)NC(=O)OCc1ccccc1,33.1%
21,CC(=O)NCc1ccc(C(=O)CCl)o1,92.2%
22,C=CC(=O)NCC1CC2(CCC2)CO1 (centres unmarked),5.74%

row,SMILES,Inhibition %
1,CC=C(C#N)c1ccc2c(c1)OCO2,12.1%
2,O=C(O)c1ccc2c(=O)[nH]c(S)nc2c1,11.3%
3,C=CC(=O)N1CCC(c2cccc(C(F)(F)F)c2)C1 (centres unmarked),10.4%
4,C=CC(=O)Nc1ccc2nc(C3CC3)oc2c1,11.6%
5,N#Cc1nccn1Cc1ccc(F)cc1F,68.3%
6,COc1cc(C)c(C)cc1S(=O)(=O)n1cccn1,6.67%
7,C=CC(=O)NCc1nnc(C2CC2)o1,6.84%
8,Cl.NC1C=CS(=O)(=O)C1 (centres unmarked),9.63%
9,Cc1nn(-c2ccccc2)c(C)c1NC(=O)CCl,6.29%
10,Cc1ccc(C(=O)O)cc1B1OC(C)(C)C(C)(C)O1,9.09%
11,Cn1cc(NC(=O)CN2CCSC2=O)cn1,71.6%
12,Cc1noc(C)c1Cn1c(-c2ccccc2)noc1=O,14.3%
13,C=CC(=O)N1CCC(OCC2CC2)CC1,-0.254%
14,O=C(CCl)Nc1ccc(OC(F)F)cc1,82.8%
15,C=CC(=O)NCCc1cscn1,5.76%
16,O=C(O)c1ccc(CCCl)cc1,8.12%
17,CC(C)(C)C(=O)NNS(=O)(=O)c1cccc(S(=O)(=O)F)c1,97.2%
18,O=C1CN(C(=O)CCl)c2ccccc2N1,56.7%
19,O=C(CCl)c1ccc(NC(=O)c2ccco2)cc1,90.6%
20,Cc1cc(C(=O)CCl)c(C)n1C1CC1,65%
21,O=S(=O)(F)CCn1nnc2ccccc21,8.8%
22,COc1cccc(C2CCCN2C(=O)CCl)c1 (centres unmarked),2.56%

row,SMILES,Inhibition %
1,N#Cc1ccc2cc[nH]c2n1,68.4%
2,CN1CCC2(CCCN2C(=O)c2cccc(S(=O)(=O)F)c2)CC1,10.6%
3,C=CC(=O)NCC1CCC(F)(F)CC1,5.38%
4,Cc1nnc(S)c(C#N)c1C,53.3%
5,N#Cc1ccc(NCC2CCN(CC(F)(F)F)C2)cn1 (centres unmarked),5.73%
6,O=C(c1ccccc1)N1CC(S(=O)(=O)F)C1,35.6%
7,Cc1ccc(NC(=O)CCl)cc1F,48.3%
8,CC(C(=O)NC1CC1c1ccccc1)N1C(=O)CCC1=O (centres unmarked),14.1%
9,NC(=O)C1CCCN(S(=O)(=O)C=Cc2ccccc2)C1 (centres unmarked),6.58%
10,O=C(CCl)Nc1cccc(S(=O)(=O)N2CCOCC2)c1,8.1%
11,C=CC(=O)N1CCCN(CC2CCCO2)CC1 (centres unmarked),13.1%
12,N#Cc1nccnc1N1CCc2c(F)ccc(F)c2C1,41%
13,Cc1ccc(NS(=O)(=O)CCCS(=O)(=O)F)nc1,80.1%
14,C=CC(=O)N1CCC(Oc2cccnc2N2CCCC2)C1 (centres unmarked),13.2%
15,O=C(CCl)NC(=O)NCCc1cccs1,11.2%
16,CC(CC(O)c1ccc(F)cc1)Nc1ccc(C#N)nc1 (centres unmarked),9.7%
17,O=C1NC(=O)C(CS(=O)(=O)F)N1 (centres unmarked),69.7%
18,C=CC(=O)NC1CCN(c2cnn(C)c2)C1 (centres unmarked),33.9%
19,O=C(CN1C(=O)CCC1=O)Nc1cccc(Cl)c1,7.52%
20,Cc1coc(B2OC(C)(C)C(C)(C)O2)c1,4.69%
21,CC1(C)C2CC=C(COCC3CO3)C1C2 (centres unmarked),3.87%
